This is part of a sample that, as a whole, favours compounds with a hit. Of some 83,000 tested, about 20% had one in any assay.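 Note: values are percent growth. 100 is the growth of untreated cells, values between 100 and 0 indicate rising inhibition; between -100 and 0 indicates cell death.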 Unmarked numbers belong to inactive results. The source made the active and inactive calls.
The compounds below were run on MDA-MB-435 melanoma (assay: NCI-60 one-dose screen, 48 h (100 = growth as untreated, 0 = no growth, -100 = all killed)). Details: 10 µM unless noted.
Experimental: Growth inhibition of the MDA-MB-435 human Melanoma tumor cell line is measured as a screen for anti-cancer activity. Cells are grown in 96 well plates and exposed to the test compound for 48 hours. Compounds are tested at a single concentration, which is 10^-5 M for most compounds. The reported endpoint is percent growth (GI% or GIPRCNT), where numbers from 0 - 100% represent growth inhibition, and numbers from -100% - 0 represent cell death. For example, a value of 40 represents 60% growth inhibition. A value of 0 means no net growth occurred over the course of the experiment. A value of -40 indicates 40% of cells at the beginning of the experiment died by the end of the experiment. A value of -100 means all cells are dead at the end of the experiment.
NCI-60 Human Tumor Cell Lines Screen was performed using the standard one-dose NCI protocol, which is described in more detail at https://dtp.cancer.gov/discovery_development/nci-60/default.htm.
Compounds with GIPRCNT values below 10 were considered active. Activity score was based on GIPRCNT using the following formula: […]
Score is 0 for GIPRCNT values of 100 or above, 50 for GIPRCNT values of 0, and 100 for GIPRCNT values of -100.
Work on O=C(O)CCCCCCCCCCN1C(=O)/C(=C2/C(=O)N(CC(=O)O)c3ccc(Br)cc32)SC1=S yielded a growth of 102%. With CN1CCOCCN(C)Cc2ccc3ccc(cc3c2)CN(C)CCOCCN(C)Cc2ccc3ccc(cc3c2)C1 the growth was 82.9%. For ClCCn1cnc2c(SCc3ccccc3)ncnc21, the growth was 51.8%. O=C1c2cccnc2C(=O)c2c1c(C(=O)OCCc1ccccn1)c1ccccn21 was tested, and the growth was -10.7% (active). CN(C)/C(N)=N/N=C(\c1ccccc1)c1ccccn1 was tested, and the growth was 113%. Compound COc1nc(/C=C\Nc2ccc3c(c2)OCCOCCOCCOCCO3)nc(OC)n1 has a growth of 94.8%. Work on NS(=O)(=O)c1ccc(C(=O)N=Nc2c(O)[nH]c3ccc(Cl)cc23)cc1 yielded a growth of 105%. COc1ccc(-c2cc(C(=O)N3N=C(c4ccc(N)cc4)CC3c3ccc(Cl)cc3)c3cc(OC)ccc3n2)cc1 (stereo not given) was tested, and the growth was 9.88% (active). C=C[C@@]1(C)CC(=O)[C@@H](C(C)(C)c2cn(C)c3ccc(Br)cc23)C[C@@H]1O[Si](C)(C)C(C)(C)C showed a growth of 101%. CCOC(=O)c1cn2ncnc(Oc3ccc(NC(=O)NC4CC4)c(Cl)c3)c2c1C gave a growth of 96.4%. With COC(=O)c1c2c(c(C)[n+]([O-])c1C)C(=O)C(NCc1ccccc1)=CC2=O the growth was -61.4% (active). In the case of C=C(C)[C@@H]1CC[C@]2(COC3CCCCO3)CC[C@]3(C)[C@H](CC[C@@H]4[C@@]5(C)C=C(C=O)C(=O)C(C)(C)[C@@H]5CC[C@]43C)[C@@H]12 (stereo not given in full), the growth is reported as -56.4% (active). O=S(=O)(N=C1C(Cl)=C(Cl)C(=NS(=O)(=O)c2ccccc2)C(Cl)=C1Cl)c1ccccc1 showed a growth of 101%. With O=C(NCCCCCCNC(=O)OCc1ccc2c(Cl)cc(Cl)c(O)c2n1)OCc1ccc2c(Cl)cc(Cl)c(O)c2n1 the growth was -82.9% (active). For CCC(C)(C)c1ccc(Nc2ccc(Nc3ccc(C(C)(C)CC)cc3)cc2)cc1, the growth was 97.1%. Work on C=C1SC(=Nc2ccccc2Cl)N(C(=O)c2sc3ccccc3c2Cl)C1(C)C yielded a growth of 99.1%. Cc1ccc(S(=O)(=O)c2nc(-c3ccccc3)oc2SCC(N)=O)cc1 was tested, and the growth was 105%. For FC(F)(F)c1[nH]ncc1-c1nc2ccc3[nH]ncc3c2c2c1CCCC2, the growth was 32.1%. Compound O=C1Nc2ccccc2/C1=N/N1C(=O)CN(CCCl)C1=O has a growth of 98.9%. For Nc1[nH]nc2nc(-c3ccccc3)n3c4ccccc4nc3c12, the growth was 98.7%. Nc1nc(N)c2c(n1)NC(c1cccc(Nc3ccnc4cc(C(F)(F)F)ccc34)c1)CC(c1ccc3c(c1)OCO3)=N2 (stereo not given) was tested, and the growth was 9.59% (active). For CN(C)CCCn1c2c(c3ccncc3c1=O)C(=O)c1ccccc1-2, the growth was 7.89% (active). With C#CCOc1cccc(Nc2ncnc3cc(NC(=O)CCl)ccc23)c1 the growth was -75.2% (active). For COC(=O)c1ccc2cc(OC)c(OC)cc2c1, the growth was 98.8%. For C/C(Cc1ccc(Cl)cc1)=C(\c1ccc(OCCN2CCCCCC2)cc1)c1ccc(OC(=O)c2ccccc2)cc1, the growth was 47.6%. Compound Cc1ccc2c(c1)sc1nc(-c3c[nH]c4ccccc34)c(Nc3ccccc3)n12 has a growth of 97%. COc1ccc(C/C(C)=C(\c2ccc(Cl)cc2)c2ccc(OCCCN(C)C)cc2)cc1 was tested, and the growth was 82.6%. In the case of Nc1nc(C(=O)N/N=C/c2ccc(F)cc2)nn1-c1ccc(S(N)(=O)=O)cc1, the growth is reported as 100%. Cc1ccc(-c2csc(NC(=O)CSc3nc(N)cc(N)n3)n2)cc1 was tested, and the growth was 63.2%. With O=c1c2ccccc2n(C[C@H]2CO2)c2ccccc12 the growth was -61.5% (active). Cc1oc(-c2ccc(Cl)cc2)nc1C1=NN(C(=O)c2ccncc2)C(c2ccccc2)C1 (stereo not given) showed a growth of 95.9%. C=C1C(=O)O[C@@H]2C3C(=C(C)CC[C@@H]12)CC1O[C@]13C (stereo not given in full) was tested, and the growth was 75.5% [6.75 µM]. CC1SC(c2ccccc2O)N(NC(=O)CCC(=O)c2nc3ncccc3[nH]2)C1=O (stereo not given) showed a growth of 102%. Work on Nc1c(Br)cc2c(c1Br)Cc1cc([N+](=O)[O-])ccc1-2 yielded a growth of 108%. Compound CCOC(=O)c1ccc[nH]1 has a growth of 105%. CN(C)c1ccc([C@@H](C(=O)Nc2cccc([N+](=O)[O-])c2)N(C(=O)c2cc3ccccc3[nH]2)c2cccc([N+](=O)[O-])c2)cc1 gave a growth of 108%. Cn1cc(-c2csc(-c3cn(CCCN4CCOCC4)c4ccc(F)cc34)n2)c2cccnc21 showed a growth of 65.3%. In the case of COc1ccc(C/C(C)=C(\c2ccc(Cl)cc2)c2ccc(OCCN3CCCC3)cc2)cc1, the growth is reported as 89.4%. For CC1(C)N=C(N)N=C(N)N1c1cc(Cl)ccc1Cl, the growth was 108%. CN(C)c1ccc(CNCCO)cc1 was tested, and the growth was 102%.
